Where “and” joins values, the source holds several entries; their conditions need not be identical. Identical values can stand only once. About 2,000 (36%) of roughly 5,500 compounds were called active. Roughly 18% stayed inconclusive and do not appear here. No stated cut-off is given here; in the data, active means normalized growth mostly below about 0.91 (no sharp cut-off); inconclusive means no clear call, values can overlap the other calls; inactive means mostly above about 0.92. The list shows a part of the results.
Test: chemical genetic growth profiling, strain panel (AID 1159580);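 further: tested at 20 µM; growth read once vehicle control cultures reached saturation at 30 °C; 1 = growth at the plate median or of vehicle wells; lower values mean less growth of the strain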
Details: S. cerevisiae deletion strains, growth OD

Measured: normalized growth

COC(=O)C[C@H]1C(C)(C)[C@@H](O)[C@@H]2CC3=C4C=C(OC)O[C@@H](c5ccoc5)[C@]4(C)CCC3[C@@]1(C)C2=O (some centres not stated)
inactive: locus YAL021C, strain ccr4, hits give low values 0.996 | locus YAL026C, strain drs2, hits give low values 0.99 | locus YAL030W, strain snc1, hits give low values 1 | locus YBL061C, strain skt5, hits give low values 1.01 | locus YBR009C, strain hhf1, hits give low values 1.01 | locus YBR021W, strain FUR4, hits give low values 1.01 | locus YBR023C, strain chs3, hits give low values 0.997 | locus YBR171W, strain sec66, hits give low values 0.999 | locus YBR229C, strain ROT2, hits give low values 1 | locus YBR231C, strain swc5, hits give low values 1 | locus YBR279W, strain paf1, hits give low values 0.999 | locus YCL011C, strain gbp2, hits give low values 1.01 | locus YCL016C, strain dcc1, hits give low values 0.999 | locus YCL029C, strain bik1, hits give low values 0.978 | locus YCL061C, strain MRC1, hits give low values 1.01 | locus YCL069W, strain vba3, hits give low values 0.983 | locus YCR088W, strain abp1, hits give low values 0.99 | locus YDL005C, strain med2, hits give low values 0.989 | locus YDL035C, strain GPR1, hits give low values 1.01 | locus YDL040C, strain nat1, hits give low values 0.998 | locus YDL074C, strain BRE1, hits give low values 1.02 | locus YDL101C, strain DUN1, hits give low values 1 | locus YDL134C, strain PPH21, hits give low values 1.01 | locus YDL185W, strain tfp1, hits give low values 0.982 | locus YDL192W, strain arf1, hits give low values 0.991 | locus YDR001C, strain nth1, hits give low values 0.992 | locus YDR069C, strain doa4, hits give low values 0.998 | locus YDR101C, strain arx1, hits give low values 1 | locus YDR137W, strain rgp1, hits give low values 1.01 | locus YDR159W, strain sac3, hits give low values 0.998 | locus YDR162C, strain NBP2, hits give low values 0.987 | locus YDR195W, strain ref2 0.962 | locus YDR297W, strain sur2, hits give low values 0.994 | locus YDR318W, strain mcm21, hits give low values 0.995 | locus YDR334W, strain swr1, hits give low values 0.978 | locus YDR335W, strain msn5, hits give low values 0.994 | locus YDR388W, hits give low values 0.985 | locus YDR392W, strain spt3, hits give low values 0.992 | locus YDR502C, strain sam2, hits give low values 0.982 | locus YEL003W, strain gim4, hits give low values 0.994 | locus YEL037C, strain rad23, hits give low values 0.988 | locus YEL061C, strain CIN8 (second series), hits give low values 0.982 | locus YEL061C, strain CIN8, hits give low values 1 | locus YER015W, strain faa2, hits give low values 1 | locus YER016W, strain bim1, hits give low values 1.01 | locus YER110C, hits give low values 0.979 | locus YER111C, strain swi4, hits give low values 1 | locus YER155C, strain BEM2 (second series), hits give low values 1.02 | locus YER155C, strain BEM2, hits give low values 1 | locus YER167W, strain BCK2, hits give low values 1.02 | locus YFR010W, strain ubp6, hits give low values 0.982 | locus YGL078C, strain dbp3, hits give low values 0.984 | locus YGL086W, strain mad1, hits give low values 0.991 | locus YGL167C, strain pmr1, hits give low values 1.01 | locus YGL173C, strain kem1, hits give low values 1 | locus YGL227W, strain vid30, hits give low values 0.983 | locus YGL240W, strain doc1, hits give low values 1.02 | locus YGL248W, strain PDE1, hits give low values 0.999 | locus YGL253W, strain hxk2, hits give low values 0.993 | locus YGR078C, strain PAC10, hits give low values 1 | locus YGR135W, strain pre9, hits give low values 0.976 | locus YGR252W, strain gcn5, hits give low values 0.994 | locus YHR013C, strain ard1, hits give low values 1.01 | locus YHR027C, strain rpn1, hits give low values 0.994 | locus YHR030C, strain SLT2, hits give low values 0.96 | locus YHR079C, strain IRE1 (second series), hits give low values 0.992 | locus YHR079C, strain IRE1, hits give low values 0.968 | locus YHR094C, strain hxt1, hits give low values 0.987 | locus YHR129C, strain ARP1, hits give low values 1 | locus YHR142W, strain chs7, hits give low values 0.977 | locus YHR200W, strain rpn10, hits give low values 0.988 | locus YIL066C, strain RNR3, hits give low values 1.02 | locus YIL073C, strain SPO22, hits give low values 0.981 | locus YIL125W, strain kgd1, hits give low values 0.991 | locus YIR030C, strain dcg1, hits give low values 0.992 | locus YJL092W, strain hpr5, hits give low values 0.993 | locus YJL095W, strain BCK1 (second series), hits give low values 1 | locus YJL095W, strain BCK1, hits give low values 0.996 and 0.97 | locus YJL115W, strain asf1, hits give low values 0.985 | locus YJL129C, strain trk1, hits give low values 0.97 | locus YJL134W, strain LCB3, hits give low values 1.01 | locus YJL154C, strain vps35, hits give low values 0.978 | locus YJL164C, strain tpk1, hits give low values 0.997 | locus YJL166W, strain qcr8, hits give low values 0.995 | locus YJL168C, strain set2, hits give low values 0.983 | locus YJL187C, strain SWE1 (second series), hits give low values 1.01 | locus YJR043C, strain POL32, hits give low values 1.04 | locus YJR066W, strain TOR1, hits give low values 0.92 | locus YKL009W, strain mrt4, hits give low values 0.986 | locus YKL068W, hits give low values 0.996 | locus YKL085W, strain MDH1 (second series), hits give low values 0.975 | locus YKL085W, strain MDH1, hits give low values 0.975 | locus YKL160W, strain elf1, hits give low values 1.01 | locus YKL190W, strain CNB1, hits give low values 1 | locus YKR001C, strain vps1, hits give low values 0.992 | locus YKR026C, strain gcn3, hits give low values 0.972 | locus YKR091W, strain srl3, hits give low values 1 | locus YLL001W, strain dnm1, hits give low values 1 | locus YLL026W, hits give low values 1.01 | locus YLL041C, strain sdh2, hits give low values 1.02 | locus YLR027C, strain aat2, hits give low values 1 | locus YLR039C, strain RIC1, hits give low values 0.935 | locus YLR058C, strain SHM2, hits give low values 1.01 | locus YLR102C, strain apc9, hits give low values 0.987 | locus YLR113W, strain HOG1, hits give low values 0.998 | locus YLR221C, strain rsa3, hits give low values 0.998 | locus YLR258W, strain gsy2, hits give low values 0.993 | locus YLR262C, strain YPT6 (second series), hits give low values 0.959 | locus YLR262C, strain YPT6, hits give low values 0.857 | locus YLR268W, strain sec22, hits give low values 0.997 | locus YLR320W, strain mms22, hits give low values 1 | locus YLR342W, strain FKS1 (second series), hits give low values 1.02 | locus YLR342W, strain FKS1, hits give low values 0.999 | locus YLR357W, strain rsc2, hits give low values 1.01 | locus YLR370C, strain arc18, hits give low values 0.993 | locus YLR371W, strain rom2, hits give low values 0.983 | locus YLR384C, strain iki3, hits give low values 1 | locus YLR418C, strain cdc73, hits give low values 0.962 | locus YML016C, strain PPZ1, hits give low values 1.01 | locus YML032C, strain rad52, hits give low values 1 | locus YML120C, strain ndi1, hits give low values 0.998 | locus YML124C, strain tub3, hits give low values 0.992 | locus YMR058W, strain fet3, hits give low values 1 | locus YMR078C, strain ctf18, hits give low values 0.987 | locus YMR125W, strain sto1, hits give low values 0.993 | locus YMR129W, hits give low values 0.997 | locus YMR205C, strain PFK2, hits give low values 1.02 | locus YMR223W, strain ubp8, hits give low values 0.976 | locus YMR231W, strain pep5, hits give low values 0.997 | locus YMR307W, strain GAS1, hits give low values 1 | locus YNL067W, strain RPL9B, hits give low values 0.997 | locus YNL071W, strain lat1, hits give low values 0.978 | locus YNL183C, strain NPR1, hits give low values 0.938 | locus YNL209W, strain ssb2, hits give low values 0.985 | locus YNL233W, strain BNI4, hits give low values 1.01 | locus YNL248C, strain rpa49, hits give low values 0.97 | locus YNL250W, strain rad50, hits give low values 0.981 | locus YNL271C, strain bni1, hits give low values 0.985 | locus YNL298W, strain CLA4, hits give low values 0.984 | locus YNL307C, strain MCK1, hits give low values 0.98 | locus YNL322C, strain KRE1 (second series), hits give low values 1.01 | locus YNR049C, strain mso1, hits give low values 1 | locus YNR052C, strain pop2, hits give low values 0.979 | locus YOL006C, strain TOP1, hits give low values 1.03 | locus YOL012C, strain htz1 1.17 | locus YOL147C, strain pex11, hits give low values 0.986 | locus YOR001W, strain rrp6, hits give low values 0.989 | locus YOR061W, strain CKA2, hits give low values 1 | locus YOR069W, strain VPS5, hits give low values 1 | locus YOR070C, strain gyp1, hits give low values 0.987 | locus YOR080W, strain dia2, hits give low values 0.992 | locus YOR083W, strain WHI5, hits give low values 1.01 | locus YOR106W, strain vam3, hits give low values 0.98 | locus YOR136W, strain idh2, hits give low values 0.991 | locus YOR144C, strain elg1, hits give low values 0.992 | locus YOR184W, strain ser1, hits give low values 0.994 | locus YOR231W, strain MKK1, hits give low values 0.98 | locus YOR265W, strain rbl2, hits give low values 0.993 | locus YOR270C, strain vph1, hits give low values 0.86 | locus YOR290C, strain snf2, hits give low values 1.03 | locus YOR316C, strain cot1, hits give low values 0.981 | locus YPL051W, strain arl3, hits give low values 1.02 | locus YPL055C, strain LGE1, hits give low values 1.03 | locus YPL078C, strain atp4, hits give low values 0.985 | locus YPL106C, strain sse1, hits give low values 1.02 | locus YPL240C, strain hsp82, hits give low values 0.991 | locus YPL256C, strain CLN2, hits give low values 0.955 | locus YPR119W, strain clb2, hits give low values 0.982 | locus YPR141C, strain kar3, hits give low values 0.98 | locus YPR163C, strain tif3, hits give low values 0.981 | locus YPR167C, strain met16, hits give low values 0.983 | strain wtn01, hits give low values 1
